The results in this text go back to PubChem BioAssay (NCI).

Holding throughout (assay): NCI-60 one-dose screen, 48 h (100 = growth as untreated, 0 = no growth, -100 = all killed)
What all share (settings): 10 µM

Test [1] relates to SR leukemia.
Test [2] relates to RPMI-8226 leukemia.
The test system of test [3] is OVCAR-8 ovarian.
The subject of test [4] is OVCAR-5 ovarian.
Test [5] has as its system OVCAR-4 ovarian.
The test system of test [6] is IGROV1 ovarian.
For test [7], the system named is OVCAR-3 ovarian.
The subject of test [8] is HS 578T breast.
In test [9] the test system is NCI/ADR-RES ovarian.
Test [10] concerns SK-OV-3 ovarian.

Molecules are shown by their SMILES. Compounds without any hit were thinned out: in the full panel of roughly 83,000, 20% have a hit.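 Step 1: grow cells in 96-well plates. Step 2: add test compound at a single concentration. Step 3: incubate 48 h. Step 4: record percent growth.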 Values without a mark were called inactive. Activity calls are given as the source filed them. How the source made its calls: active means growth percent below 10; inactive means the rest.

For `CN(C)CCCOc1cccc(NC2=C(Cl)C(=O)C(Nc3cccc(OCCCN(C)C)c3)=C(Cl)C2=O)c1`, the growth is -9.52% (active) in test [1]; -47.5% (active) in test [2]; -80.1% (active) in test [3]; -47.9% (active) in test [4]; -98.8% (active) in [5]; -67.4% (active) in test [6]. In addition, the growth is -96% (active) in test [7], -2.49% (active) in [8] and 74.7% in [9].

For `CCCCCOC(=O)Nc1nc(=O)n(C2O[C@H](C)[C@@H](O)[C@H]2O)cc1F` (stereo partly specified), the growth in test [1] is 101%; in test [2] it was 101%; in test [3] it was 92.3%; in test [4], 104%; in [5], 109%; in test [6], 107%. Further, the growth in test [7] was 106%; in test [8], 104%; in [9] it was 96.4%.

For `O=C1/C=C/[C@@H](O)[C@@H]2C[C@@H](O)C[C@H]2/C=C/CCC[C@H](C(F)(F)F)O1`, the growth is -5.34% (active) in test [1]; -23.8% (active) in test [2]; 2.07% (active) in test [3]; 16.2% in test [4]; 28.5% in test [5]; 19.4% in [6]. In addition, the growth is -28% (active) in test [7], 38.5% in [8] and -9.43% (active) in test [9].

`O=C1c2ccccc2C(=O)c2c1ccc(C(Br)Br)c2Cl`: the growth was -51.2% (active) in test [1]; -15.5% (active) in test [2]; 17.1% in [3]; 104% in test [4]; 35.5% in [5]; -43.2% (active) in test [6]. Also, the growth is -13.8% (active) in test [7], 85.6% in test [8] and 64.6% in [9].

On to `OCC1OC2C(NC(=S)N2c2ccccc2)C(O)C1O` (stereo unspecified), for which the growth in [1] is 95.6%; in [2] it was 97.1%; in test [3] it was 97.2%; in [4], 105%; in test [5], 110%; in test [6], 121%. Also, the values for the growth in test [7], in [8] and in [9] were 102%, 88% and 105%, respectively.

For the molecule `Nc1c(Br)cc(Br)c2c1[nH]c(=O)c1ccccc12`, the growth is 81.1% in [1]; 96.2% in test [2]; 37.2% in test [3]; 72.8% in test [4]; 16.1% in [10]; 58.4% in test [6]. Besides, the growth is 68.7% in [7], 30.5% in test [8] and 44.3% in test [9].

For `CC(C)c1cc(N=O)cc(C(C)C)c1O`, the growth in test [1] is 106%; in test [2] it was 93.5%; in test [3] it was 103%; in [4], 97.2%; in [5] it was 104%; in test [6], 121%. Moreover, the values for the growth in test [7], in test [8] and in test [9] were 110%, 107% and 99.8%, respectively.

`CCOC(=O)CN(c1sc(C)c(C)c1C(=O)OCC)S(=O)(=O)c1ccc(C)cc1`: the growth in test [1] is 96.9%; in test [2], 98.2%; in test [3], 105%; in test [4], 107%; in test [10], 87.1%; in test [6], 111%. Further, the values for the growth in test [7], in test [8] and in [9] were 109%, 95.9% and 88%, respectively.

Regarding `O=[N+]([O-])c1ccc2ncccc2c1Cl`, the growth in test [1] was 7.28% (active); in [2], 38.7%; in test [3], 18.6%; in test [4], 85.3%; in [5], 90.2%; in test [10], 63.6%. Besides, the growth in test [8] is 67%; in test [9], 29.2%.

Take `COc1ccc(-c2cc(-c3ccc(Cl)cc3)nc(SCCCCCCC(=O)NO)n2)cc1OC`: the growth was 21.3% in test [1]; -9.15% (active) in test [2]; 51.5% in test [3]; 56.2% in [4]; 70.5% in test [5]; 35.9% in [6]. The growth was 75.5% in test [7], 63.7% in test [8] and 20% in [9].

For the molecule `Nc1nc(-c2ccc(Cl)cc2)cc(-c2cc3ccccc3oc2=O)n1`, the growth in test [1] was 106%; in [2], 98.6%; in [3], 106%; in [4] it was 108%; in [5], 100%; in test [6], 55.1%. Further, the growth in test [7] was 100%; in [8], 107%; in [9], 108%.

For the molecule `CCOC(=O)c1cc(C(=O)c2cc(OC)c(OC)c(OC)c2)n2nc(C)ccc12`, the growth was 23% in test [1]; 18% in test [2]; 25.4% in test [3]; 64.9% in test [4]; 51.8% in test [5]; 39.8% in test [6]. Also, the growth in [7] is 12.5%; in test [8] it was 55.9%; in test [9], 20.9%.

For the molecule `CC(=O)Nc1ccc(S(=O)(=O)N/N=C(\C)c2ccc(C)cc2C)cc1`, the growth in test [1] was 113%; in [2], 104%; in [3], 98.5%; in [4] it was 98.4%; in test [5], 102%; in [7], 111%. In addition, the growth was 134% in [8] and 112% in test [9].

For `CCC(CC)n1c(C)cc(=O)n1C(CC)CC`, the growth is 118% in [1]; 106% in test [2]; 104% in test [3]; 99.4% in [4]; 107% in test [5]; 140% in test [6]. In addition, the growth in test [7] was 113%; in test [8], 110%; in test [9], 107%.

`Cc1ccc(NCCNCC(C)(C)O)c2c(=O)c3ccc(Cl)cc3sc12`: the growth was -31.2% (active) in test [1]; -12.9% (active) in test [2]; 32.2% in test [3]; 59.9% in test [4]; 62.5% in test [5]; 29.8% in [6]. For the same molecule, the growth was 50.4% in test [8] and 45.9% in [9].

For `COc1cccc(N=Nc2cccc(OC)c2)c1`, the growth in [1] is 92.8%; in test [2], 87%; in [3], 96.2%; in [4] it was 90.6%; in test [5], 104%; in test [6], 89.6%. Besides, the growth is 102% in [7], 79.8% in test [8] and 105% in test [9].

As to `COc1cc(OC)c2c(=O)c(O)c(-c3ccccc3)oc2c1`, the growth in [1] was 40.1%; in test [2] it was 68.9%; in [3], 61.9%; in [4], 89%; in test [5], 65.3%; in [6], 78.8%. Also, the figures for the growth in test [7], in test [8] and in [9] were 68.4%, 88.9% and 65.9%, respectively.

For the molecule `O[C@@H]1CO[C@H]2[C@@H]1OC[C@@H]2O`, the growth in [1] was 112%; in test [2], 112%; in [3], 102%; in test [4] it was 92.6%; in test [5] it was 121%; in test [7], 120%. Besides, in test [9], the growth was 104%.

Take `CCOC(=O)C1C(C(=O)OCC)C2C(=O)C3C(C(=O)OCC)C(C(=O)OCC)C3C(=O)C12` (stereo unspecified): the growth in test [1] was 117%; in test [2] it was 101%; in [3], 104%; in [4] it was 108%; in test [10], 109%; in [6] it was 118%. The results for the growth in test [7], in [8] and in test [9] were 114%, 108% and 56%, respectively.

Regarding `CN(C)CCCN1c2ccccc2CCc2ccc(Cl)cc21`, the growth in test [1] was 49.2%; in [2], 47.8%; in test [3], 77.1%; in test [5], 53.1%; in [10], 82.4%; in test [6], 59.3%. Also, the growth in test [7] is 72.3%; in test [8] it was 68.7%; in [9] it was 59.5%.

Consider `C=C(NC(=O)C(=C)NC(=O)c1csc(C2=NC3c4csc(n4)C4NC(=O)c5csc(n5)C(C(C)(O)C(C)O)NC(=O)C5CSC(=N5)C(=CC)NC(=O)C(C(C)O)NC(=O)c5csc(n5)C3(CC2)NC(=O)C(C)NC(=O)C(=C)NC(=O)C(C)NC(=O)C(C(C)CC)NC2C=Cc3c(C(C)O)cc(nc3C2O)C(=O)OC4C)n1)C(N)=O` (stereo unspecified), for which the growth was -7.28% (active) in test [1]; 10.1% in test [2]; 20.4% in test [3]; 33.1% in [5]; 99.8% in [10]; 64.6% in [6]. Moreover, the growth in test [7] is 34%; in test [8], 42.5%; in test [9], 86.3%.

Consider `NS(=O)(=O)Oc1ccc2c(ccn2C(=O)C23CC4CC(CC(C4)C2)C3)c1`, for which the growth in test [1] was 111%; in [2], 110%; in test [3], 105%; in test [5] it was 104%; in [10], 121%; in test [6], 110%. Further, the growth in [7] was 117%; in test [8], 109%; in [9], 95.5%.

As for `CCC(c1ccc(OC)cc1)C(CC)c1ccc(O)c(CN2CCN(C)CC2)c1` (stereo unspecified), the growth is 4.26% (active) in test [1]; -21.6% (active) in [2]; 67% in test [3]; 60.2% in [5]; 78.7% in test [10]; 68.5% in test [6]. For the same molecule, the growth was 79.8% in test [7], 61.4% in test [8] and 60.3% in test [9].

For `COc1ccc2c(c1)C(=O)/C(=C/c1cccc(OCC(=O)c3ccc([N+](=O)[O-])cc3)c1)CO2`, the growth in test [1] is -64.1% (active); in test [2], -50.5% (active); in test [3], 2.15% (active); in test [5], 74%; in [10], 90.7%; in test [7], 58.4%. In addition, the growth is -26.8% (active) in test [8] and -29.2% (active) in test [9].

Take `COC1OC(COS(=O)OC)C(O)C(O)C1OS(=O)OC` (stereo unspecified): the growth was 80% in test [1]; 99.7% in [2]; 114% in test [3]; 116% in test [5]; 104% in test [10]; 97.7% in [6]. Also, the values for the growth in [7], in [8] and in test [9] were 106%, 102% and 98.1%, respectively.

As for `COc1cc2cc(Oc3ccc(NC(=O)Nc4ccc(C(F)(F)F)cc4)cc3)c(C)nc2cc1OC`, the growth was 59.6% in [1]; 52.7% in test [2]; 37.8% in test [3]; 49% in [5]; 38.8% in test [10]; 71.9% in test [6]. The growth in [7] is 67%; in test [8] it was 70.9%; in test [9], 64.1%.

`CC(=O)N[C@H](C(=O)N[C@@H](CCCNC(=N)N)C(=O)N[C@@H](CCCCN)C(=O)N[C@@H](CCCNC(=N)N)C(=O)NC(C(=O)N[C@@H](CC(C)C)C(=O)N[C@@H](CCCNC(=N)N)C(=O)N[C@@]1(C)CCC/C=C\CCC[C@@](C)(C(=O)N[C@@H](CCCNC(=N)N)C(=O)N[C@@H](CCC(=O)O)C(=O)N[C@@H](CC(C)C)C(=O)N[C@H](C(=O)N[C@@H](CCC(=O)O)C(N)=O)C(C)C)NC(=O)[C@H](CCC(N)=O)NC(=O)[C@H](CC(C)C)NC(=O)[C@H](CC(C)C)NC1=O)[C@@H](C)O)C(C)C` (stereo partly specified): the growth was 14% in test [1]; -11% (active) in test [2]; 9.08% (active) in test [3]; 75.9% in test [5]; 53.3% in [10]; 60.3% in test [6]. Further, the growth in [8] was -53.9% (active); in test [9], 17.3%.
